# Target: T1, Aspartate--tRNA(Asp/Asn) ligase (Mycobacterium tuberculosis (strain ATCC 25618 / H37Rv)) (UniProt P9WFW3); note: in the data most compounds retested in dose-response had high values
# T1 sequence (whole entry): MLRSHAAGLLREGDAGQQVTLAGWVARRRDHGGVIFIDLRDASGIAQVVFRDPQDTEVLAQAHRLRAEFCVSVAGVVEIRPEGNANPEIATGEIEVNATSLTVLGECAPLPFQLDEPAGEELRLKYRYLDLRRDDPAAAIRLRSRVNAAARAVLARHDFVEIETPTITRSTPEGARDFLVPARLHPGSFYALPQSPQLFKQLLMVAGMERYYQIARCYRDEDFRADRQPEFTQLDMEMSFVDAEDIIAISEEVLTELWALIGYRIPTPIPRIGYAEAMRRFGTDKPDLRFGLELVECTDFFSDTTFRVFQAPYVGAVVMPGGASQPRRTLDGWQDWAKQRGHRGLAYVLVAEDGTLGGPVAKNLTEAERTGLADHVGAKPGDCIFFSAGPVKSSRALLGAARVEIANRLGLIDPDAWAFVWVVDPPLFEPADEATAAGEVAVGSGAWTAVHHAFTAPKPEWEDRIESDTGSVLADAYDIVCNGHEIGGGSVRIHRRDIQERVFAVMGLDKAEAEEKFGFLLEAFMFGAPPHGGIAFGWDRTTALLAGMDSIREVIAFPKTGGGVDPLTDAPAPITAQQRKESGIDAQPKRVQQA
# Assay: Assay for Asp RNA synthetase-1 from Mycobacterium tuberculosis
# Assay type: functional
# Parameters: scale not given: direction of the effect not stated beside the values
# Conditions: 30 µM
row,Structure (SMILES),Percent Effect [%]
1,Cc1nn(C)c(N2CCOCC2)c1CNC(C)c1cccnc1 (stereo not given),-8.69
2,CS(=O)(=O)NCC1CCCN(Cc2ccc(F)c3cccnc23)C1 (stereo not given),5.29
3,CC(C)NC(=O)NCCCc1cc(N)n(-c2ccccc2)n1,-8.28
4,FC(F)(F)Cn1ccnc1CN1CCCC1c1noc(C2CC2)n1 (stereo not given),11.5
5,Cc1ccc(N2CCC3(CC2)CC(OCC(=O)N(C)C)CO3)nn1 (stereo not given),-2.52
6,CN1CCCc2cc(CNC(=O)c3ccncc3)ccc21,-7.79
7,Cc1n[nH]c(=O)c2c(NC(=O)CN3CCC(O)CC3)oc(C)c12,1.28
8,CC(=O)NC1CCCN(C(=O)Nc2cnc3c(cnn3C(C)C)c2)C1 (stereo not given),-4.11
9,CC(Cn1ccnc1)NC(=O)NCCNC(=O)C(C)C (stereo not given),1.08
10,NC(=O)c1csc(C(=O)N2CCCC(n3ccnc3)C2)c1 (stereo not given),-4.35
11,Cc1noc(C)c1CC(=O)OCC(=O)N1CCc2sccc2C1,6.42
12,N#Cc1c(F)cccc1N1CCC(NS(=O)(=O)c2cccs2)CC1,10.6
13,NCCn1nc(C2CCN(C(=O)CC3CCCCC3)C2)c2nccnc21 (stereo not given),1.37
14,COC[C@@]12CCO[C@@H]1CCN(C(=O)Cc1ccccc1F)C2,-2.8
15,O=C(Cc1ccc2c(c1)OCO2)N1CCN(c2cnccn2)CC1,-3.06
16,CC(NCc1c(C(C)C)nn(C)c1N1CCOCC1)C(N)=O (stereo not given),-7.54
17,CCOCC1CN(Cc2ccoc2)Cc2nn(CC3CC3)cc21 (stereo not given),6.32
18,Cc1ccc(N2CCCC(NCc3ccsc3)C2)nn1 (stereo not given),4.57
19,Brc1cc2c(cc1CN1CCC(N3CCCCC3)CC1)OCCO2,-2.09
20,COc1cccc(OC)c1CN1CCC2(CC(Nc3ccncn3)C2)C1 (stereo not given),3.04

# Target: Shiga toxin 2 (Escherichia coli O157:H7) (UniProt P09385+P09386)
# Assay: E. coli 0.157:H7 Shiga Toxin SOP - stx2 screening assay
# Assay type: functional
# Parameters: scale not given: direction of the effect not stated beside the values
# Conditions: 30 µM
row,Structure (SMILES),Percent Effect [%]
1,CCc1ccc(NS(=O)(=O)CC2=NC(=O)n3cccc3C2=O)cc1,-77.4
2,CN(C)C(=O)COCc1cncc2c1CCN(Cc1cnn(C)c1)C2,-43
3,CCOc1cccc2c1OCC(C(=O)NS(=O)(=O)c1ccc(C)s1)=C2,2.64
4,CCc1n[nH]c(C2CN(Cc3nccn3CC)CCO2)n1 (stereo not given),-10.4
5,Cc1cc(C)nc(NC(=O)C(C)Oc2ccc3c(c2)OCO3)n1 (stereo not given),-50
6,Cc1cccc(CN2C(=O)CCC23CCN(Cc2cccn2C)CC3)n1,0.0983
7,Cn1ccc(CN2CCC(CO)CC2)cc1=O,-5.61
8,Cc1ccc2nc(C3CCN(CCO)CC3)nn2c1,-3.64
9,CC(C(=O)N1CCCC1)N1CCC(c2nccn2Cc2cscn2)CC1 (stereo not given),-3.75
10,Cc1c(C(=O)NC(C)C(C)C)nnn1-c1cccc2c1CCN(C)C2 (stereo not given),3.53
11,Cc1cc(CN(C)C(=O)c2cc3c([nH]c2=O)CCCC3=O)no1,20.8
12,O=C(NCCCn1cncn1)NCC(c1ccccc1)N1CCCC1 (stereo not given),-13
13,CC(C)C(C(=O)N1CCN(c2ccncc2)CC1)n1cncn1 (stereo not given),-47.8
14,Fc1ccc(-c2nnc(CN3CCOC(Cn4cncn4)C3)o2)cc1 (stereo not given),-15.2
15,O=C(CCN1CCCN(c2nccs2)CC1)Nc1ccccc1,-52.2
16,COC(=O)c1cccn1C1CCN(Cc2ccccc2)CC1,-6.65
17,Cc1ccc(-c2csc(N)c2C#N)cc1,-3.71
18,Cc1ccccc1[C@@H]1CN(C(=O)c2ccc3[nH]nnc3c2)C[C@H]1C(=O)O,-15.8
19,OCCN1CCOC2(CCCN(c3cccc(F)c3)C2)C1 (stereo not given),-15.9
20,Cc1ccc(-c2cc(CNC(=O)N3CCOC(C)C3)on2)cc1 (stereo not given),9.22

row,Structure (SMILES),Percent Effect [%]
1,Cc1nn(C)c(N2CCOCC2)c1CNC(C)c1cccnc1 (stereo not given),9.24
2,CS(=O)(=O)NCC1CCCN(Cc2ccc(F)c3cccnc23)C1 (stereo not given),-44.4
3,CC(C)NC(=O)NCCCc1cc(N)n(-c2ccccc2)n1,-2.61
4,FC(F)(F)Cn1ccnc1CN1CCCC1c1noc(C2CC2)n1 (stereo not given),-34
5,Cc1ccc(N2CCC3(CC2)CC(OCC(=O)N(C)C)CO3)nn1 (stereo not given),-23.3
6,CN1CCCc2cc(CNC(=O)c3ccncc3)ccc21,-75.2
7,Cc1n[nH]c(=O)c2c(NC(=O)CN3CCC(O)CC3)oc(C)c12,-66.6
8,CC(=O)NC1CCCN(C(=O)Nc2cnc3c(cnn3C(C)C)c2)C1 (stereo not given),18
9,CC(Cn1ccnc1)NC(=O)NCCNC(=O)C(C)C (stereo not given),11.8
10,NC(=O)c1csc(C(=O)N2CCCC(n3ccnc3)C2)c1 (stereo not given),0.351
11,Cc1noc(C)c1CC(=O)OCC(=O)N1CCc2sccc2C1,-7.79
12,N#Cc1c(F)cccc1N1CCC(NS(=O)(=O)c2cccs2)CC1,-25.2
13,NCCn1nc(C2CCN(C(=O)CC3CCCCC3)C2)c2nccnc21 (stereo not given),-31.7
14,COC[C@@]12CCO[C@@H]1CCN(C(=O)Cc1ccccc1F)C2,-1.69
15,O=C(Cc1ccc2c(c1)OCO2)N1CCN(c2cnccn2)CC1,19
16,CC(NCc1c(C(C)C)nn(C)c1N1CCOCC1)C(N)=O (stereo not given),-49.6
17,CCOCC1CN(Cc2ccoc2)Cc2nn(CC3CC3)cc21 (stereo not given),-16.8
18,Cc1ccc(N2CCCC(NCc3ccsc3)C2)nn1 (stereo not given),10.6
19,Brc1cc2c(cc1CN1CCC(N3CCCCC3)CC1)OCCO2,-51.2
20,COc1cccc(OC)c1CN1CCC2(CC(Nc3ccncn3)C2)C1 (stereo not given),0.472
